PI5P4Ka inh: PI5P4K alpha (human) kinase inhibition. P48426. PI5P4Kalpha enzyme, ADP-Glo luminescence, 60 min; hits give low values. max response, %. hit rate 1.2% among 330,000. AID 652105; active = max response of -50% or lower; inconclusive = between -30% and -50%; inactive = -30% or higher; note: value at the top dose of about 77 µM
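Controls without substrate or without enzyme flank wells where PI5P4Kalpha converts substrate using 5 microM ATP (final). Incubation lasts 60 minutes at room temperature; ADP formed is read by ADP-Glo luminescence.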
BLM inh: blocks DNA unwinding by human BLM helicase; P54132; recombinant BLM DNA unwinding, fluorescence dequenching; Potency, µM (series often up to 56.1 µM), for the others: top-dose activity change, negative = inhibition, hits mostly inhibitors; hit rate 0.2% among 350,000; AID 2528;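 note: potency is the fitted concentration of half-maximal effect; plate controls were vehicle for no effect and no enzyme for full effect; nearly all actives have a fitted effect of over 35% in size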
FEN1 inhibitor: blocks human flap endonuclease 1; P39748; Recombinant FEN1 flap cleavage, fluorescence, 15 min; Potency, µM (top dose mostly 114 µM), without a hit: at the highest dose activity change, negative = inhibition, usual class: inhibitors; hit rate 0.35% among 390,000; AID 588795; note: potency is the fitted concentration of half-maximal effect; nearly all actives have a fitted effect of over 65% in size
Target sequence (P39748 whole entry, looked up): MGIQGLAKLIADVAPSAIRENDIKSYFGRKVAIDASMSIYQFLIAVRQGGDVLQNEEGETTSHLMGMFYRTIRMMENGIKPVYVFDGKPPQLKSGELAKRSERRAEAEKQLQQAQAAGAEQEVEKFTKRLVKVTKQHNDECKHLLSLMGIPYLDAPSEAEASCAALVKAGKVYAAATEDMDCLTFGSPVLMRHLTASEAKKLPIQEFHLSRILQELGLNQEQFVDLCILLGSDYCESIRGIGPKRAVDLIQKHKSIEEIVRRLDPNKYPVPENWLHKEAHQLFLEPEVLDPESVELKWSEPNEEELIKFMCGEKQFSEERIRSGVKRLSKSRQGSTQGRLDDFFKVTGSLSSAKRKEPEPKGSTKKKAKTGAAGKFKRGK
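With each library titrated from low to high concentration, compounds met 10 nM FEN1 for 15 min at room temperature before 50 nM substrate was added; readings at 0 and 15 min fed four-parameter Hill curve fits.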
RECQ1 inh: RECQ1 (human) helicase inhibition; P46063; RECQ1 DNA unwinding, red fluorescence kinetic read; Potency, µM (highest dose often 57.3 µM), inactives show top-dose activity, negative = inhibition, usual class: inhibitors; hit rate 0.54% among 240,000; AID 2549;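 note: potency is the fitted concentration of half-maximal effect; plate controls were vehicle for no effect and no enzyme for full effect; nearly all actives have a fitted effect of over 30% in size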
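RECQ1T1 50 nM; forked duplex (20 bp + 30-nt ss tails) 200 nM, ATP 2 mM final; pH 8.0, 2 mM MgCl2, 2.5 ug/ml poly(dI-dC); 15 min compound preincubation; discontinuous kinetic read over 2 h at RT.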
APEX1 inh: inhibitors of human APE1 endonuclease; Potency, µM (doses to about 65.8 µM), inactives show top-dose activity change, negative = inhibition, usual class: inhibitors; AID 2517; recombinant APE1, TAMRA/BHQ-2 abasic DNA cleavage fluorescence; P27695; hit rate 0.35% among 350,000;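 note: potency is the fitted concentration of half-maximal effect; plate controls were vehicle for no effect and reference inhibitor for full effect; nearly all actives have a fitted effect of over 55% in size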
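Quantitative HTS: incision of a TAMRA/BHQ-2 double-stranded substrate bearing a tetrahydrofuran abasic site by 0.75 nM APE1 raises fluorescence. Substrate 50 nM final, added after 15 min compound preincubation at room temperature; progress as third-minus-first kinetic read difference.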
KAT2A inh: inhibitors of human GCN5L2 histone acetyltransferase | GCN5L2 HAT assay, ThioGlo1 CoA-SH fluorescence | Potency, µM (series often up to 58.9 µM), without a hit: top-dose activity change, negative = inhibition, actives largely listed as inhibitors | hit rate 0.21% among 390,000; note: potency is the fitted concentration of half-maximal effect
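ThioGlo1-coupled HAT assay: 20nM GCN5L2, 70uM acetyl-CoA, 75uM H3(1-25) peptide, pH 7.5. Fluorescence read at 340/540nm at start and after 20 min at room temperature.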
The depositor's hits bear a star; i = inactive; ? = inconclusive; · = not tested or not shown; [ ] = another dose, or the depositor's remark. The list is not random: actives were taken first. Their share in the collection is about 1.5%. Unless noted, calls come from the whole dose curve; as a rule, active = well fitted curve in the direction sought with a large enough effect; inconclusive = small, poorly fitted or top-dose-only effect, or another doubt; inactive = no such curve, though single readings can be large; an effect the other way counts as inactive or inconclusive. Unless noted, % is set by controls: 0 for no effect and ±100 for the full control effect.

SMILES | PI5P4Ka inh | BLM inh | FEN1 inhibitor | RECQ1 inh | APEX1 inh | KAT2A inh
O=C1CCCC/C1=C\Nc1ccc(S(=O)(=O)Nc2cnc3ccccc3n2)cc1 | -5.1 | 1.2% | -15.4% | i | -1.3% | 22.4µM*
Cc1ccc(Sc2ccccc2CN(C)C)c(N)c1 | · | -7.9% | · | -3.1% | 0.9% | 44.8%
CSc1ccc(/C=C2\C=Cc3ccccc32)cc1 | · | · | 1.0% | · | · | ·
CC1CCN(S(=O)(=O)c2ccc3c(c2)CCC(=O)N3CC(=O)Nc2cccc(C#N)c2)CC1 | · | -10.9% | 5.7% | · | 4.74µM* | 19.5%
COc1cc(/C=C2\SC(=O)N(Cc3ccc(Cl)cc3)C2=O)cc([N+](=O)[O-])c1O | -80.9* | -6.2% | ? | i | 1.4% | -3.7%
CN(C)c1ccc(C=Nc2ccc(/C=C3\C=Cc4ccccc43)cc2)cc1 | · | · | -4.7% | · | · | ·
C/C=C\C=C\C(=O)Nc1cccc(C2=NOC3(C2)C[C@H](C(N)=O)N(C(=O)c2ccccc2C(=O)c2ccccc2)C3)c1 (stereo partly drawn) | -51.7* | 2.8% | -14.5% | i | -2.4% | 0.7%
O=C1c2ccccc2C(=O)N1CCSc1n[nH]c(=S)s1 | -76.9* | -3.6% | 5.0% | -23.7% | -0.2% | ?
CCc1ccc2oc(-c3ccc(C)c(NC(=O)COc4ccccc4Cl)c3)nc2c1 | · | · | 1.3% | · | · | ·
COC(=O)c1c(-c2cccs2)csc1NC(=O)c1cc(OC)c(OC)c(OC)c1 | · | -0.7% | ? | · | · | 25.1µM*
CCOC(=O)c1c(C)oc2nc(C)nc(NCCCN3CCN(c4cccc(C)c4)C(C)C3)c12 (stereo not drawn) | · | -4.1% | 5.9% | · | · | -0.1%
C#CCOCCOCCOCCNc1nc(N2CCN(C(=O)CCCCCCCCCCNC(=O)[C@H](CCCCN)n3cc(C[C@@H](C)CC)nn3)CC2)nc(N2CCN(C(=O)CCCCCCCCCCNC(=O)[C@H](CCCN=C(N)N)n3cc(C[C@@H](C)CC)nn3)CC2)n1 | -89.9* | · | 25.1µM* | · | ? | -13.4%
C#CCOCCOCCOCCNc1nc(N2CCN(C(=O)CCCCCCCCCCNC(=O)[C@@H](CCC(=O)O)n3cc(CCCCCN)nn3)CC2)nc(N2CCN(C(=O)CCCCCCCCCCNC(=O)[C@H](CCCCN)n3cc(C[C@@H](C)CC)nn3)CC2)n1 | -53.4* | · | ? | · | 21.8% | -0.5%
Cc1ccccc1-c1cc(C(=O)N2CCCC2)c2ccccc2n1 | -57.8* | -9.4% | 1.1% | · | 16.1% | -0.4%
Nc1ccc(-c2nc3nc(N)nc(N)c3nc2-c2ccc(N)cc2)cc1 | -50.9* | ? | -35.0% | -10.5% | -0.9% | -4.8%
O=C(NCc1ccc2c(c1)OCO2)c1ccc(Br)cc1 | 0.9 | -1.5% | -20.2% | · | -2.1% | -9.7%
COC(=O)c1sc(-c2ccc(Cl)cc2)cc1NC(=O)CSCC(=O)O | -53.3* | 1.4% | -19.6% | -5.0% | -5.1% | -6.1%
Cc1[nH]c2ccccc2c1C(=O)COC(=O)C1CC(=O)N(Cc2ccco2)C1 (stereo not drawn) | -3.3 | -0.1% | -1.2% | -0.9% | -2.2% | -1.1%
CC(/C=N/n1c(-c2n[nH]c3c2CCC3)n[nH]c1=S)=C\c1ccco1 | -59.5* | -18.9% | -13.5% | ? | 9.9% | -21.6%
N#CC1=C(N)Oc2n[nH]c(-c3cccs3)c2C1c1cccs1 (stereo not drawn) | -53.3* | -2.1% | 1.4% | i | -4.0% | 1.0%
O=c1[nH]c(=O)c2nnc(N/N=C/c3ccccc3F)nc2[nH]1 | -88.0* | -1.6% | -1.9% | -7.1% | -1.8% | 2.4%
O=C(N/N=C/c1ccc([N+](=O)[O-])o1)c1cc2ccccc2o1 | -19.6 | -14.5% | -11.3% | -10.3% | ? | 1.5%
O=C(C[n+]1cccc(Br)c1)c1ccc(Br)cc1 | · | · | -11.2% | · | · | ·
Cc1ccc(/C=C2\SC(=S)N(/N=C/c3cc([N+](=O)[O-])ccc3O)C2=O)o1 | -84.4* | ? | 50.1µM* | -2.0% | ? | ?
CC1(OC(=O)C2CCCC2)C(=O)C=C2C=C(c3ccsc3)N(c3ccc(CO)cc3)C=C2C1=O (stereo not drawn) | · | 1.2%[12.4 µM] | · | -16.3%[11.5 µM] | -2.9%[12.4 µM] | ·
Cc1cccc(-n2c(C)nnc2SCC(=O)NC(C)c2ccco2)c1 (stereo not drawn) | · | · | 16.5% | · | · | ·
COc1ccc(-c2cc(-c3ccc(O)cc3)nc(N)c2C#N)cc1 | -7.2 | -5.5% | 15.4% | · | 1.0% | -10.8%
O=C(COc1ccccc1Cl)Nc1ccc(C(=O)O)cc1NC(=O)COc1ccccc1Cl | -64.3* | -6.2% | -0.5% | · | -0.1% | 2.5%
C#CCOCCOCCOCCNc1nc(N2CCN(C(=O)CCCCCCCCCCNC(=O)[C@@H](CCC(=O)O)n3cc(CCCCCN)nn3)CC2)nc(N2CCN(C(=O)CCCCCCCCCCNC(=O)[C@H](CO)n3cc(CCCCCN)nn3)CC2)n1 | -54.3* | · | -8.1% | · | 34.2% | -1.8%

Assay outcomes from PubChem BioAssay.
